# Cruzain inh Det: cruzain (T. cruzi) inhibition with detergent; P25779; purified cruzain, Z-FR-AMC fluorescence, 0.01% Triton; Potency, µM, without a hit: max response, negative = inhibition, hits mostly inhibitors; 200,000 compounds, 0.43% hits; AID 1478;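 further: plate controls were neutral wells for no effect and buffer without enzyme for full effect; nearly all actives have a fitted effect of over 40% in size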
# Target sequence (P25779 123-467 limits assumed): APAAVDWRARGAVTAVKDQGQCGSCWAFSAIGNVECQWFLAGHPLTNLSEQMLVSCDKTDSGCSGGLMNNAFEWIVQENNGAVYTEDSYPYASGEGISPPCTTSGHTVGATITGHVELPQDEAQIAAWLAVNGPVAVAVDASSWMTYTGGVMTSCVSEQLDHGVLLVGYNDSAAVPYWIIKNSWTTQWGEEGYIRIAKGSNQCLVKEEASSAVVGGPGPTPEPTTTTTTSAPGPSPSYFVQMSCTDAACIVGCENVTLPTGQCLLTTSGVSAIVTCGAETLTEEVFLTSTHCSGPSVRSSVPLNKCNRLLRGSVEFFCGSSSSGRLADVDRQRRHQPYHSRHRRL
#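 Purified cruzain (1.5 nM final) was preincubated with compounds for 15 min at room temperature in 100 mM sodium acetate pH 5.5, 5 mM DTT, 0.01% Triton X-100. Reaction started with 2 uM Z-FR-AMC; AMC fluorescence change over 60 s gave activity.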
# Cruzain inh noDet: inhibitors of Trypanosoma cruzi cruzain without detergent; P25779; purified cruzain, Z-FR-AMC fluorescence, no detergent; Potency, µM, for inactives: max response, negative = inhibition, hits mostly inhibitors; 200,000 compounds, 2.3% hits; AID 1476;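 further: plate controls were enzyme without inhibitor for no effect and buffer without enzyme for full effect; nearly all actives have a fitted effect of over 40% in size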
#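 Purified cruzain at 1.5 nM, pre-incubated 15 min with compound at room temperature in 100 mM sodium acetate pH 5.5, 5 mM DTT, 0.00005% Triton X-100. Reaction started with 2 uM Z-FR-AMC; AMC fluorescence increase over 60 s gives rate.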
# Numbers without * were called inactive; ? = inconclusive; ! = repeats disagree. In the library only some 2.6% were active in any assay of this set; here they are far more common. The call rests on the fitted dose curve; in most records, active means well fitted curve in the direction sought with a large enough effect; inconclusive means small, poorly fitted or top-dose-only effect, or another doubt; inactive means no such curve, though single readings can be large; an effect the other way counts as inactive or inconclusive. Potency means the concentration at half of the fitted maximal effect.
SMILES,Cruzain inh Det,Cruzain inh noDet
Cc1ccc2nc(SCC(=O)NCc3cccs3)c(C#N)cc2c1,6%,10µM*
Cc1ccc(-c2nnc(Nc3ccc(Br)cc3)c3ccccc23)cc1S(=O)(=O)N1CCOCC1,-2%,-18%
CCc1cc(=O)oc2cc(C)c(CN3CCCC3)c(O)c12,-11%,7%
O=C1CC(c2nc(-c3cccc(Cl)c3)no2)CN1c1ccc2c(c1)OCCO2 (stereo not given),-7%,20%
O=C(O)c1cc(-c2ccc(-c3ccccc3)cc2)nc2cc3ccccc3cc12,-6%,-6%
C=C(C(=O)C(C)(C)O)C(O)c1ccc([N+](=O)[O-])cc1 (stereo not given),5%,-11%
O=C(COC(=O)/C=C/c1ccccc1)Nc1cc(C(F)(F)F)ccc1N1CCOCC1,-2%,-2%
Nc1nc(SCc2ccccc2Cl)nc2nc3c(cc12)CCCC3,-15%,4%
CC(C)c1ccc(N2C(=O)NC(=O)/C(=C/c3cnc(-c4ccccc4)nc3)C2=O)cc1,-7%,-4%
N#Cc1ccccc1OC[C@H](O)CNCCNC(=O)Nc1ccccc1,-2%,-6%
COc1ccc(-n2nc3c(c2NC(=O)C(=O)NCc2ccccc2)CSC3)cc1,-1%,7.9µM*
Cc1cc2nc(-c3ccc(SCC(=O)Nc4ccc5c(c4)OCCO5)nc3)[nH]c2cc1C,-5%,16µM*
COc1cc(/C=C/c2nc(C#N)c(N3CCN(C)CC3)o2)cc(OC)c1OC,-1%,13µM*
COCC(=O)N1CCC[C@@]2(CCN(C(=O)Nc3cccc(C#N)c3)C2)C1,6%,3%
Cc1cc(C)c2[nH]c(=O)c(CN(Cc3cccs3)C(=S)NCc3ccco3)cc2c1,-3%,?
CCOC(=O)Nc1cc(C)ccc1OC,8%,-12%
CCOC(=O)c1c(-c2ccc(Br)cc2)csc1NC(=O)c1ccc(F)cc1,-2%,-12%
Cc1ccc2nc(SCc3nc(-c4ccccc4C)no3)[nH]c2c1,-24%,-7%
CCCOC(=O)c1c(NC(=O)C2c3ccccc3Oc3ccccc32)sc2c1CCC(C)C2 (stereo not given),-2%,20µM*
COc1ccccc1NC(=O)c1ccc(CN(c2cc(Cl)ccc2C)S(=O)(=O)c2ccccc2)cc1,0%,13µM*
CCC(C)NC(=O)Cn1c(=O)n(Cc2ccc(C(=O)NCCCOC)cc2)c(=O)c2ccccc21 (stereo not given),-1%,-1%
O=C(Nc1ccc(O)c(-c2nc3ccccc3s2)c1)c1cccs1,-2%,?
Cc1ccc(NC(=O)Cn2cnc3sc(C(=O)NCCN(C)C)c(C)c3c2=O)cc1Cl,-7%,3%
COCC(C)NC(=O)CSc1nc2ccccc2n1CCc1ccccc1 (stereo not given),0%,10%
COc1cccc2sc(NC(=O)c3ccc(S(=O)(=O)N4CCC(C)CC4)cc3)nc12,-2%,?
SMILES,Cruzain inh Det,Cruzain inh noDet
Clc1ccc(NCc2nc3ccccc3n2CCOc2ccccc2)cc1,-7%,-7%
COc1cccc(NC(=O)c2nnn(Cc3cccc(C(F)(F)F)c3)c2N)c1,3%,7%
COc1cccc(/C(O)=C/c2nc3ccc(C(=O)NCCc4cccc(C)c4)cc3[nH]c2=O)c1,-3%,20µM*
O=C1OC(c2ccccc2)=N/C1=C\C=C\c1ccccc1[N+](=O)[O-],13µM*,16µM*
O=C(CCCN1C(=O)/C(=C/c2cccc(Br)c2)SC1=S)Nc1ccccn1,-4%,25µM*
O=C(CCN1C(=O)/C(=C/c2ccc3c(c2)OCO3)SC1=S)Nc1ccccc1,-5%,7.9µM*
COc1cc(/C=N/NC(=O)c2cccc([N+](=O)[O-])c2)ccc1OCc1ccccc1,-14%,29%
COC(=O)c1ccccc1NC(=O)c1ccc2c(Cl)c3c(nc2c1)CCCC3,0%,-5%
CCOC(=O)C(NC(=O)NC1CCCCC1)(c1ccccc1)C(F)(F)F (stereo not given),3%,3.2µM*
C[C@]1(c2ccccc2)O[C@@H]2C[C@@H]3[C@@H]4CCC5=CC(=O)C=C[C@@]5(C)[C@]4(F)[C@H](O)C[C@]3(C)[C@@]2(C(=O)CO)O1,2%,2%
O=C(CCn1cnc2ccccc2c1=O)Nc1nc(-c2ccc(Br)cc2)cs1,6%,25µM*
O=c1oc2ccc(Br)cc2cc1-c1csc(-c2ccc(Cl)cc2)n1,2%,-6%
CC(=O)Nc1nc(C)c(-c2csc(Nc3cccc([N+](=O)[O-])c3)n2)s1,-7%,-18%
COC(=O)c1ccc(CS(=O)(=O)c2ccccc2C)o1,3%,16µM*
CCOc1ccc(N/N=C(/C#N)C(N)=O)cc1,-9%,-21%
COc1cc2c(C#N)c(N3CCc4ccccc4C3)nc(N)c2c(N)n1,-9%,13µM*
COc1cc(/C=N/NC(N)=S)ccc1OCC(=O)Nc1ccc(C)c(C)c1,16µM*,13µM*
COC(=O)c1c(NC(=O)/C=C/C(=O)O)sc(Cc2ccccc2)c1C,-10%,13%
CC(=O)Nc1ccc(NC(=O)c2cc3sccc3n2Cc2ccc(Cl)cc2)cc1,-1%,?

# Screening results as filed in PubChem.
